# What was measured:
# [1] = biological target: Tyrosine-protein kinase SYK (Homo sapiens) (UniProt P43405); details: at 1 µM
# [2] = biological target: T1, Tyrosine-protein kinase Tec (Homo sapiens) (UniProt P42680); details: at 0.1 µM
# T1 sequence (whole entry): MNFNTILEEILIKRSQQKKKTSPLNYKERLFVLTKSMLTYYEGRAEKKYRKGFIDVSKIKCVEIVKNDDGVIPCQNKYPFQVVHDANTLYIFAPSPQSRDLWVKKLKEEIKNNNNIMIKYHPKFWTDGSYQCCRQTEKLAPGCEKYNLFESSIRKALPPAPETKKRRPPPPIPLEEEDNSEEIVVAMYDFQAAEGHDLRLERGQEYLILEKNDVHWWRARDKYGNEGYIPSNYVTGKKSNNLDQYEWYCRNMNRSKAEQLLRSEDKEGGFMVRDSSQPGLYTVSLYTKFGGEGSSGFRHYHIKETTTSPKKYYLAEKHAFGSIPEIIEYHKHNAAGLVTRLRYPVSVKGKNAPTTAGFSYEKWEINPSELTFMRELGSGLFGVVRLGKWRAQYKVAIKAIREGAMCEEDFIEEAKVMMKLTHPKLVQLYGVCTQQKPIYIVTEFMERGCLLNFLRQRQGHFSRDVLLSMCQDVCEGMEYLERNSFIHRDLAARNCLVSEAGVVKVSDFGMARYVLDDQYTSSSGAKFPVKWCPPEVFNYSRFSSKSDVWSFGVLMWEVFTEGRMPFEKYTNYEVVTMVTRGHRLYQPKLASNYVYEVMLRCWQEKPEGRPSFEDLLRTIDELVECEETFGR
# [3] = biological target: T1, Tyrosine-protein kinase Tec (Homo sapiens); details: at 1 µM
# [4] = biological target: Angiopoietin-1 receptor (Homo sapiens) (UniProt Q02763); details: at 0.1 µM
# [5] = biological target: Angiopoietin-1 receptor (Homo sapiens) (UniProt Q02763); details: at 1 µM
# [6] = biological target: T2, Non-receptor tyrosine-protein kinase TNK1 (Homo sapiens) (UniProt Q13470); details: at 0.1 µM
# T2 sequence (whole entry): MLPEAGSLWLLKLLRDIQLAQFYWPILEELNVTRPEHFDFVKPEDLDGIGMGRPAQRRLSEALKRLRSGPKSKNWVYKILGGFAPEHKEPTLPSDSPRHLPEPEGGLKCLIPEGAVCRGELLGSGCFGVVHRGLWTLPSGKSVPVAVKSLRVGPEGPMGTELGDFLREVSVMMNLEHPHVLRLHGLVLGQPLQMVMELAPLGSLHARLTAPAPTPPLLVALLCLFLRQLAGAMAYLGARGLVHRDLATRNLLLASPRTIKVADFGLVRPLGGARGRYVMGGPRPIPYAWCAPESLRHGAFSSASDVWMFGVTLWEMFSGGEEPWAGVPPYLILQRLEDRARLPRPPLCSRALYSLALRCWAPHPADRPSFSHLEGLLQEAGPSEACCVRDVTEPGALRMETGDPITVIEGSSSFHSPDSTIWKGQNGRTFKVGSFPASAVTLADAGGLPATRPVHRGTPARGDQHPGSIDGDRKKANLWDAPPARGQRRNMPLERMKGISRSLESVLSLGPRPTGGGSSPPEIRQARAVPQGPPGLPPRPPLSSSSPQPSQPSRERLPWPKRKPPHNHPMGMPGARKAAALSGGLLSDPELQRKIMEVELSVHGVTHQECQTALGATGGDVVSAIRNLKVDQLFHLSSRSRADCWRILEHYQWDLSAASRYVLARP
# [7] = biological target: T2, Non-receptor tyrosine-protein kinase TNK1 (Homo sapiens); details: at 1 µM
# [8] = biological target: Activated CDC42 kinase 1 (Homo sapiens) (UniProt Q07912); details: at 0.1 µM
# [9] = biological target: Activated CDC42 kinase 1 (Homo sapiens) (UniProt Q07912); details: at 1 µM
# [10] = biological target: High affinity nerve growth factor receptor (Homo sapiens) (UniProt P04629); details: at 0.1 µM
# [11] = biological target: High affinity nerve growth factor receptor (Homo sapiens) (UniProt P04629); details: at 1 µM
# [12] = biological target: BDNF/NT-3 growth factors receptor (Homo sapiens) (UniProt Q16620); details: at 0.1 µM
# [13] = biological target: BDNF/NT-3 growth factors receptor (Homo sapiens) (UniProt Q16620); details: at 1 µM
# [14] = biological target: NT-3 growth factor receptor (Homo sapiens) (UniProt Q16288); details: at 0.1 µM
# [15] = biological target: NT-3 growth factor receptor (Homo sapiens) (UniProt Q16288); details: at 1 µM
# [16] = biological target: T3, Tyrosine-protein kinase TXK (Homo sapiens) (UniProt P42681); details: at 0.1 µM
# T3 sequence (whole entry): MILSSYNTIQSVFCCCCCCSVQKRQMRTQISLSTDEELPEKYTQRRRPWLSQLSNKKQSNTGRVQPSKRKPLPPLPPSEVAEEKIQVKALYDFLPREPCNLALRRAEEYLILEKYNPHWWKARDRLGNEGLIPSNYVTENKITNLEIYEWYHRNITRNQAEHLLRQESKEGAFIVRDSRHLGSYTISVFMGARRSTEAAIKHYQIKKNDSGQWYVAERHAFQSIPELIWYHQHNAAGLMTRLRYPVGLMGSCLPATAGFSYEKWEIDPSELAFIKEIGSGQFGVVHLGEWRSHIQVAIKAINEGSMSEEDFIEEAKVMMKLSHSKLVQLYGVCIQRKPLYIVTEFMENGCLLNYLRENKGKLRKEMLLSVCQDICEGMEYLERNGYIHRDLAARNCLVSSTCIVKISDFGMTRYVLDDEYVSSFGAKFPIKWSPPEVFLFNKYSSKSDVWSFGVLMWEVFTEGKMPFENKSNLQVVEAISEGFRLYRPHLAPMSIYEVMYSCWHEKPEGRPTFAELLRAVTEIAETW
# [17] = biological target: T3, Tyrosine-protein kinase TXK (Homo sapiens); details: at 1 µM
# [18] = biological target: Non-receptor tyrosine-protein kinase TYK2 (Homo sapiens) (UniProt P29597); details: at 0.1 µM;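 also: each value is a mean of the inhibition readings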
# [19] = biological target: T4, Dual specificity protein kinase TTK (Homo sapiens) (UniProt P33981); details: at 1 µM;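 also: reported figures are mean TTK inhibition at 1 µM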
# T4 sequence (whole entry): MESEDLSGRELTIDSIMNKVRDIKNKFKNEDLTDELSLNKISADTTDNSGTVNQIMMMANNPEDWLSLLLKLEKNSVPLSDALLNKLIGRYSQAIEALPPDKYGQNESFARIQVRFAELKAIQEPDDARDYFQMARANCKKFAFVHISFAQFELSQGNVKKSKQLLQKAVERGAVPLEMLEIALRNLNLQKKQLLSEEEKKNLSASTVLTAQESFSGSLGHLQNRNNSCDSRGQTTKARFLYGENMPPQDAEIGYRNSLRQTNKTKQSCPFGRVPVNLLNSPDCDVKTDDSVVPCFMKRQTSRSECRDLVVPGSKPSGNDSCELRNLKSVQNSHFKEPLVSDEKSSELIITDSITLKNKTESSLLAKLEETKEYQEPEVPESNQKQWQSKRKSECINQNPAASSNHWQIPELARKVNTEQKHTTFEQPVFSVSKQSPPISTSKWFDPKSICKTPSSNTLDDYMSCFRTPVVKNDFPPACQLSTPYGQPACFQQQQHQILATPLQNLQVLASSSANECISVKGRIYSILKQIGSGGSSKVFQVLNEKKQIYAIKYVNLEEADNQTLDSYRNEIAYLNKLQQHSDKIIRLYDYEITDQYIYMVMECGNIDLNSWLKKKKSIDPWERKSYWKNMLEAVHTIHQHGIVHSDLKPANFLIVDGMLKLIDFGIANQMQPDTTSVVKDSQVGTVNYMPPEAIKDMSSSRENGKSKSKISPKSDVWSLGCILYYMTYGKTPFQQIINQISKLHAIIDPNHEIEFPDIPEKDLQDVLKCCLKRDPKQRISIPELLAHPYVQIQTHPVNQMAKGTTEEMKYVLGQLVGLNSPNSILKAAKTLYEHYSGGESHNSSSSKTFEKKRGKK
# [20] = biological target: T5, Aurora kinase A (Homo sapiens) (UniProt O14965); details: at 0.1 µM;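 also: each reported value is a mean percent inhibition of Aurora-A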
# T5 sequence (whole entry): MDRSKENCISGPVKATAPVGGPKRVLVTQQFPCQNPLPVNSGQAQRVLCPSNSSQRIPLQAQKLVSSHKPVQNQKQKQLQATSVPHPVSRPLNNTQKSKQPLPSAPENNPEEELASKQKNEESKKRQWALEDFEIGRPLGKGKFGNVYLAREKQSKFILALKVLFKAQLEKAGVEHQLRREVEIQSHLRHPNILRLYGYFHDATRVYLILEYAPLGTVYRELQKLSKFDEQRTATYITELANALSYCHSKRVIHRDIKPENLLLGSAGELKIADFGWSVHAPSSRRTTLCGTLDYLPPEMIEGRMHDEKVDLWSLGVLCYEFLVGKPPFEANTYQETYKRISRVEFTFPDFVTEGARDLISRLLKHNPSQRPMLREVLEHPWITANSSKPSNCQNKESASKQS
# Sequence of Non-receptor tyrosine-protein kinase TYK2 (Homo sapiens) (P29597 whole entry): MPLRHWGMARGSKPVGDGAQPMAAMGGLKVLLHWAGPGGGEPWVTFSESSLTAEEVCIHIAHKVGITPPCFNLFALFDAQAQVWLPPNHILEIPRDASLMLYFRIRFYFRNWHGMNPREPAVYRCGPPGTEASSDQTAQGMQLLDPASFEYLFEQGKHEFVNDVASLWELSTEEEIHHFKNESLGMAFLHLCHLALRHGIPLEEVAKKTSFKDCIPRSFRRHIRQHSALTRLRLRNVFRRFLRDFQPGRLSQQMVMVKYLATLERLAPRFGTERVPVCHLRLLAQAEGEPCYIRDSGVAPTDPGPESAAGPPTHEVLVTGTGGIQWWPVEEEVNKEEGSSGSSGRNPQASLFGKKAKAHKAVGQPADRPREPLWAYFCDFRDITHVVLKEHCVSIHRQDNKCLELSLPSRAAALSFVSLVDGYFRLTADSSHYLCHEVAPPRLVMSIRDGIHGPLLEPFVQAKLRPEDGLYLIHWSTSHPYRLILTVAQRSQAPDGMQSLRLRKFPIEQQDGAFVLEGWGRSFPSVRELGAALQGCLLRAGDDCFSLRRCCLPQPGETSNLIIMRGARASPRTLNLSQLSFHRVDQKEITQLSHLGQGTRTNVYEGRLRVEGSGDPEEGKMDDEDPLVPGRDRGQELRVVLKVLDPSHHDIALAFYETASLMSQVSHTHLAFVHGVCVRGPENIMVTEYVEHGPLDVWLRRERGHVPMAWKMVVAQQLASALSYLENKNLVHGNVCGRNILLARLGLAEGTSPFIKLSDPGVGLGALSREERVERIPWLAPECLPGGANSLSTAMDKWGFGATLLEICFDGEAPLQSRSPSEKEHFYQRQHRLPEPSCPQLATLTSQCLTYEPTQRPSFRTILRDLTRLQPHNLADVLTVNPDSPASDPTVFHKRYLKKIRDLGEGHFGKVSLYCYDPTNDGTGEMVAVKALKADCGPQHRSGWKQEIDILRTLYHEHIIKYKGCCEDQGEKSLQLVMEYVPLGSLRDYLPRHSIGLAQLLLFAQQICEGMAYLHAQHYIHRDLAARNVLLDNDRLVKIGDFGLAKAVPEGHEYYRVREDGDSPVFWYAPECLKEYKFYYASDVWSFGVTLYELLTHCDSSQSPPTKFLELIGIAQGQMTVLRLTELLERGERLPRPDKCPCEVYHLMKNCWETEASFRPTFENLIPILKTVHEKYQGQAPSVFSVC
# Sequence of NT-3 growth factor receptor (Homo sapiens) (Q16288 32-839 limits assumed): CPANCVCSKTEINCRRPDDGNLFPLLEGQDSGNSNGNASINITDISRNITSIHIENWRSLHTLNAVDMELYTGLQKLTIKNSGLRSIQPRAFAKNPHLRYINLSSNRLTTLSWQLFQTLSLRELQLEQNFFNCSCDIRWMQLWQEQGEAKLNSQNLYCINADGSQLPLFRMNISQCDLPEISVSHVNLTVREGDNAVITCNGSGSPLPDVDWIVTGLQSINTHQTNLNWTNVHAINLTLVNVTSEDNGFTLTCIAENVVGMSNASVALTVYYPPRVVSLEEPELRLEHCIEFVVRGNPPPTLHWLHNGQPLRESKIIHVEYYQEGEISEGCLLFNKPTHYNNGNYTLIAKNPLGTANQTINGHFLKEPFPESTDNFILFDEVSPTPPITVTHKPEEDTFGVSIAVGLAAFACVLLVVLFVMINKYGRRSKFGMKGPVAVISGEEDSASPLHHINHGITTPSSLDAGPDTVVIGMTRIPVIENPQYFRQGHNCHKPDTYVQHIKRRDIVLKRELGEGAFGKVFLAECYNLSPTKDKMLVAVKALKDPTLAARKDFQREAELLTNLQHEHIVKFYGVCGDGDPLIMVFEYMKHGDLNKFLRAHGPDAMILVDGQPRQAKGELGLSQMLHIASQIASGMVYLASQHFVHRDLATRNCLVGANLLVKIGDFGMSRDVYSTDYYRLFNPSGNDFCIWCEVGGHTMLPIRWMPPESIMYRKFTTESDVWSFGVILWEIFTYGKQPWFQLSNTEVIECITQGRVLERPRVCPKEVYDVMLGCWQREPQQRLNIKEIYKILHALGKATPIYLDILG
# Sequence of High affinity nerve growth factor receptor (Homo sapiens) (P04629 33-796 limits assumed): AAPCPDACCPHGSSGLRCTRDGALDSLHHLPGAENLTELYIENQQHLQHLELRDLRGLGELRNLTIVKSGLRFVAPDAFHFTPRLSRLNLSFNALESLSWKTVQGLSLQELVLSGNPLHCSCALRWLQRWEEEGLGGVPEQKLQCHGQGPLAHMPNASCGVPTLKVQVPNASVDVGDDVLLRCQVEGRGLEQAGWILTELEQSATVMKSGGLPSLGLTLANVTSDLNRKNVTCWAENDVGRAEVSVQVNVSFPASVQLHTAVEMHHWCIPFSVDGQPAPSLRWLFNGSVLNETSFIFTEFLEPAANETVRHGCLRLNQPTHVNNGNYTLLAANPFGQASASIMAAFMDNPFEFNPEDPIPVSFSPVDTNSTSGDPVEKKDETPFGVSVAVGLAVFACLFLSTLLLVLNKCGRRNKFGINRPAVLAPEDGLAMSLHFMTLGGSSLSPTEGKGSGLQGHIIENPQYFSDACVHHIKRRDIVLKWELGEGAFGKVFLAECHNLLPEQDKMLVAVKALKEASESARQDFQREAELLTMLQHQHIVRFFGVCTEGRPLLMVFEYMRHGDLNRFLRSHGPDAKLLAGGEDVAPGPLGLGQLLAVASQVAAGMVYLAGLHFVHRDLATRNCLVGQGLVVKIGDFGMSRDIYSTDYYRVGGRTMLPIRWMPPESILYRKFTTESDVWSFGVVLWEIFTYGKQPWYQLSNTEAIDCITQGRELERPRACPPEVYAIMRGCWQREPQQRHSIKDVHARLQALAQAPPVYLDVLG
# Sequence of BDNF/NT-3 growth factors receptor (Homo sapiens) (Q16620 32-822 limits assumed): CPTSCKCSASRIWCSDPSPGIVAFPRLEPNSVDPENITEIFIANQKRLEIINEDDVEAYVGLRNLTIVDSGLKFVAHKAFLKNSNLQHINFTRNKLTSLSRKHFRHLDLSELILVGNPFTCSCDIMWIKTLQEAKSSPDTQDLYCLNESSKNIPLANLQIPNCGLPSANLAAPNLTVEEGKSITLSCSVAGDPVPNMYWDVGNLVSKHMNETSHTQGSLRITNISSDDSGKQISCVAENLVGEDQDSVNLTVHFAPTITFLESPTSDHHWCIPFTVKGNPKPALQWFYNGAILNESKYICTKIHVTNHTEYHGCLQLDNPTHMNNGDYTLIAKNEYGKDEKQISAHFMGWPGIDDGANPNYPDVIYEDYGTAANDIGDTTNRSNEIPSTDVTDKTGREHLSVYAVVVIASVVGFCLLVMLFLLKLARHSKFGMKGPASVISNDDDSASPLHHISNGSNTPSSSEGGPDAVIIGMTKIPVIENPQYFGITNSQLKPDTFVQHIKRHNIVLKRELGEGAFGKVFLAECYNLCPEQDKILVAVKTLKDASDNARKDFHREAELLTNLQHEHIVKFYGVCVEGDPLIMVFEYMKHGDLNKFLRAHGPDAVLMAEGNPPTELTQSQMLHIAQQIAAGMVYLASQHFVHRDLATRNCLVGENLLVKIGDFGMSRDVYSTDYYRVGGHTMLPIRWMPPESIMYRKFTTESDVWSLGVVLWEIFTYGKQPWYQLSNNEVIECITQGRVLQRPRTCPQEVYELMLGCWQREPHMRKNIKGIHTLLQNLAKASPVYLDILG
# Sequence of Angiopoietin-1 receptor (Homo sapiens) (Q02763 whole entry): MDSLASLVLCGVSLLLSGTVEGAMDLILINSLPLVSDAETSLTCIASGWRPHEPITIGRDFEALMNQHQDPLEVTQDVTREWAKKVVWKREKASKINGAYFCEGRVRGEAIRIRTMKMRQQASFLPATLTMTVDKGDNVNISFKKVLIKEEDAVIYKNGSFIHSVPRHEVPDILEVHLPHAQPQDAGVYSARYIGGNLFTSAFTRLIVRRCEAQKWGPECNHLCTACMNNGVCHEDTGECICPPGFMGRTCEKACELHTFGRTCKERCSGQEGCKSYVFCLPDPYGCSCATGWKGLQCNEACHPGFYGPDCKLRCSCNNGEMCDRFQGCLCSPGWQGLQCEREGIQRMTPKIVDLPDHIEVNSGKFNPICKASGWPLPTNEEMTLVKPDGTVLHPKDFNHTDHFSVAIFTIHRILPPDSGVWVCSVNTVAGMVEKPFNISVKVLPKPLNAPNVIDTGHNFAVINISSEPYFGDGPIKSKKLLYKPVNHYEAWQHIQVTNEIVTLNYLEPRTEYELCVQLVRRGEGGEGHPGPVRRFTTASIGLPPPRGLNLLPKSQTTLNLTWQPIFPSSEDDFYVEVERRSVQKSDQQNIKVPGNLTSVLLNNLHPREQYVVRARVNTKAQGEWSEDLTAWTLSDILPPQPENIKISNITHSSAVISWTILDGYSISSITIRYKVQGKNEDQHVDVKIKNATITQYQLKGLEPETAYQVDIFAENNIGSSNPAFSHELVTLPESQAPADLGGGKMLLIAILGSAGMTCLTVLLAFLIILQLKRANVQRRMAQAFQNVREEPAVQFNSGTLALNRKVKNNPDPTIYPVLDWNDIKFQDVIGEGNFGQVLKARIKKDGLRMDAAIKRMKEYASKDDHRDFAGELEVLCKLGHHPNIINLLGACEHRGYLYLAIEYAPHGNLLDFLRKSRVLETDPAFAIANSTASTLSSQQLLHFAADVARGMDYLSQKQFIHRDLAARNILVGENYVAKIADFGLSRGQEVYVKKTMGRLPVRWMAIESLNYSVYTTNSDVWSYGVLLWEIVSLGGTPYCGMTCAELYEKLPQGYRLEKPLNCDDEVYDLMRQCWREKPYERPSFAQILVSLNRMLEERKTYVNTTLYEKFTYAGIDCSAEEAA
Structure (SMILES),inhibition [1] [%],inhibition [2] [%],inhibition [3] [%],inhibition [4] [%],inhibition [5] [%],inhibition [6] [%],inhibition [7] [%],inhibition [8] [%],inhibition [9] [%],inhibition [10] [%],inhibition [11] [%],inhibition [12] [%],inhibition [13] [%],inhibition [14] [%],inhibition [15] [%],inhibition [16] [%],inhibition [17] [%],inhibition [18] [%],inhibition [19] [%],inhibition [20] [%]
CCCN1CCC=C(c2ccc(Nc3nc(Nc4ccccc4C(N)=O)c4cc[nH]c4n3)c(C)c2)C1,1.61,6.08,8.24,3.32,3.76,26.4,70.1,1,12.7,2.13,6.59,3.01,6.47,2.46,3.13,6.59,13.1,-5.21,70.7,6.15
CNC(=O)c1cncc(/C=C/c2c(Cl)cccc2Cl)c1,1,5.68,23.4,5.91,3.57,8.81,38.8,0.26,11,2.22,6.89,2.99,4.39,2.24,2.7,5.28,22.7,-2.78,18.3,0.59
Fc1cccc(COc2ccc(Nc3ncnc4sc(-c5cccs5)cc34)cc2Cl)c1,1.01,-0.73,1.47,1.07,2.01,3.5,4.12,-0.19,1.13,1.3,2.88,1.85,1.29,1.21,1.03,2.2,0.81,-0.26,2.5,1.44
NCc1ccc(-c2nc(-c3ccc(Cl)c(O)c3)c(-c3ccncc3)[nH]2)cc1,1.13,6.38,33,4.33,21,-1.81,1.42,-0.36,-0.9,-4.35,-1.42,-0.05,0.73,-0.91,1.61,18.9,61.1,1.75,7.44,1.53
O=C1NC(=O)C(c2cccc(Cl)c2)=C1Nc1ccc(O)c(Cl)c1,0.79,1.84,1.44,1.54,3.61,0.52,8.8,-0.75,-0.58,-3.23,2.57,-0.13,0.31,-0.33,1.68,2.35,3.52,3.26,4.84,2.24
CCn1c(-c2nonc2N)nc2cncc(C(=O)N3CCNCC3)c21,3.25,7.87,7.17,6.61,5.14,3.89,5.69,1.51,1.52,1.71,4.86,3.21,4.35,3.96,4.33,7.08,5.49,-1.93,12.5,5.21
CCN1CCC(CC(=O)Nc2n[nH]c3nc(-c4cccs4)c(Br)cc23)CC1,0.14,-2,-2.77,9.68,11.1,-7.55,4.72,-0.98,-0.2,-0.5,0.88,-0.35,-1.99,-0.62,0.26,-1.07,-3.55,-2.72,-0.41,-2.72

# — ChEMBL document CHEMBL1961873, “Compounds: GSK PKIS; Assays: Nanosyn kinase panel” (2012)
